Pol iota inh: inhibitors of human DNA polymerase iota. Pol iota fluorescent replication assay, 10 min. 390,000 tested, 1% active. Q9UNA4. Potency, µM (series often up to 115 µM), usual class: inhibitors
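Pol iota at 10 nM preincubated 15 min with compounds at room temperature; reaction started with fluorescent substrate, 50 nM final. Fluorescence read kinetically at 0 and 10 min; buffer-only wells as negative control.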
Pol beta inh: inhibitors of human DNA polymerase beta | P06746 | Pol beta primer extension/strand displacement, fluorescence kinetic | Potency, µM (highest dose often 114 µM), actives largely listed as inhibitors | 340,000 tested, 1.3% active | AID 485314
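Preincubation: enzyme (10 nM) with compound, 15 min, RT. Reaction: substrate added to 50 nM final. Reads: 0 and 10 min. Analysis: normalized, Hill fit.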
POLK inh: DNA polymerase kappa (human) inhibition; Q9UBT6; purified Pol kappa, fluorescent DNA synthesis assay, 10 min; Potency, µM (titrated, usually from 107 µM), actives largely listed as inhibitors; 400,000 tested, 0.53% active; AID 588579
Target sequence (Q9UBT6 whole entry, looked up): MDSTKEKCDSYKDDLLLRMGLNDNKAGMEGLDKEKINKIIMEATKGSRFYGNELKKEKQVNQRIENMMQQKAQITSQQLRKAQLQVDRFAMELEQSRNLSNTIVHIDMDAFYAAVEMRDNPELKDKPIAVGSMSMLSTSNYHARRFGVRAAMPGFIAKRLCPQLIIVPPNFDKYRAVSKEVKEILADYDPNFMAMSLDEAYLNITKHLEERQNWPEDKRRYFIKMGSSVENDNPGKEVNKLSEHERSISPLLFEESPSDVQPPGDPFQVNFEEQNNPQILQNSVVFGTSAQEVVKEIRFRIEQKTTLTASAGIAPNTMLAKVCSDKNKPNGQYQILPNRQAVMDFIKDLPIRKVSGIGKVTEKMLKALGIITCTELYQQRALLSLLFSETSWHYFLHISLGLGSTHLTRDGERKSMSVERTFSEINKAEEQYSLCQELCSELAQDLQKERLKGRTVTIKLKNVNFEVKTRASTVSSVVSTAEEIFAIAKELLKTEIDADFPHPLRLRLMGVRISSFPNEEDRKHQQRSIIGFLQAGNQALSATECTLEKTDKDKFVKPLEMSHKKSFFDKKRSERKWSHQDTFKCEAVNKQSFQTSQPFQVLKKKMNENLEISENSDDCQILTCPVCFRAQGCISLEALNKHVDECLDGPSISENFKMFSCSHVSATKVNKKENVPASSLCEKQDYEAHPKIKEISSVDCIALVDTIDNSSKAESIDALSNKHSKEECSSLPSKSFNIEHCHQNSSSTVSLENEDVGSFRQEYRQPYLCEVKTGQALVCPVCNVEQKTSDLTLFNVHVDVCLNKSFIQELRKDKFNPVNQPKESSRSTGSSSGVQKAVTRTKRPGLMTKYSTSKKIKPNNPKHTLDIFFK
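10 nM Pol kappa was preincubated with compounds for 15 min at room temperature. Reaction started with 50 nM (final) substrate. Fluorescence read kinetically at 0 and 10 min.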
FEN1 inh: blocks human flap endonuclease 1; 390,000 tested, 0.35% active; P39748; Recombinant FEN1 flap cleavage, fluorescence, 15 min; Potency, µM (top dose mostly 114 µM), hits mostly inhibitors; note: nearly all actives have a fitted effect of over 65% in size
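Reaction started by adding substrate (50 nM final) to 10 nM enzyme after 15 min room-temperature compound preincubation. Reads at 0 and 15 min, with data normalized and fitted to a four-parameter Hill equation.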
WRN inhibitor: blocks human WRN helicase | WRN helicase unwinding, fluorescent forked duplex, kinetic | Potency, µM (titrated, usually from 114 µM), actives largely listed as inhibitors | 360,000 tested, 0.46% active; note: nearly all actives have a fitted effect of over 55% in size
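Kinetic red-fluorescence monitoring (525/598 nm) tracks WRN helicase activity after 100 nM fluorophore-quencher forked duplex and 2 mM ATP are added to 20 nM enzyme pretreated 15 min at room temperature with compound.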
Pol eta inh: inhibitors of human DNA polymerase eta; Potency, µM (series often up to 114 µM), most hits filed as inhibitors; recombinant Pol eta, fluorescent DNA replication assay; Q9Y253; AID 588591; 390,000 tested, 1.2% active
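Fluorescent replication assay: 50 nM final substrate added after a 15 min room-temperature compound preincubation with 10 nM enzyme. Signal taken at 0 min and again at 10 min.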
Hits are given with their value; – = inactive; ? = inconclusive; · = no result given; [ ] = remark or other dose. Rows were chosen to be rich in hits. Some 2.4% of all compounds tested hit in one or more screens of this group. Calls come from the whole dose curve; as a rule, active = well fitted curve in the direction sought with a large enough effect; inconclusive = small, poorly fitted or top-dose-only effect, or another doubt; inactive = no such curve, though single readings can be large; an effect the other way counts as inactive or inconclusive.

SMILES	Pol iota inh	Pol beta inh	POLK inh	FEN1 inh	WRN inhibitor	Pol eta inh
Clc1ncc(C#Cc2ccccc2)c2ncncc12	?	·	–	–	·	·
Cc1ccc(S(=O)(=O)CCC(=O)Nc2sccc2C(N)=O)cc1	?	·	?	–	–	28µM
O=C(CSc1ccccc1)N1CCN(S(=O)(=O)c2ccccc2F)CC1	50µM	45µM	–	–	–[11.6 µM]	?
CCOc1cccc(CNc2ccc(O)cc2)c1OCc1ccccc1Cl	8.91µM	–	–	?	?	?
Cc1ccc(S(=O)(=O)CCC(=O)Nc2sccc2C#N)cc1	–	·	–	–	–	–
COc1ccc(-c2nnc(SCC(=O)N(C)Cc3ccccc3)o2)cc1OC	–	–	–	–	·	79µM
COC(=O)c1ccc2c(c1)C(C)(C)C(/C=C/c1ccccc1O)=[N+]2C	28µM	?	35µM	50µM	56µM	–
CC(=O)C1=C(O)C(=O)N(CCc2c[nH]c3ccccc23)C1c1ccco1 (configuration not stated)	?	32µM	–	–	–	–
CCOC(=O)CSc1nc2sc(C(=O)O)c(C)c2c(=O)[nH]1	–	–	–	–	–	–
O=C(Nc1nccs1)[C@@H]1CC=C[C@@H]2CCN(C3CCCCC3)C(=O)[C@@H]21	–	·	–	–	·	·
CCCCCCCCCCCCC/C=C/C(O)C(COP(=O)(O)OCCN)NC(=O)CCCCCCCCCCCCCCCCC (configuration not stated)	·	·	–	·	·	·
Cc1ccc2nc(/C(C#N)=C\c3cc(C)n(-c4cccc([N+](=O)[O-])c4)c3C)[nH]c2c1	–	–	–	–	–	–
C=C1C=C(C)n2ncc(C(=O)N(CCc3ccccc3)Cc3ccccc3)c2N1	–	·	–	–	·	·
O=C1CCC/C1=C/Nc1ccc2c(c1)OCO2	–	25.1µM	–	–	–	–
O=C(O)C[C@@H]1C(=O)O[C@@H]2C(COC(=O)c3cc(O)c(O)c(O)c3)O[C@@H](OC(=O)c3cc(O)c(O)c(O)c3)[C@@H](OC(=O)c3cc(O)c(O)c4c3[C@H]1[C@H](O)C(=O)O4)[C@H]2OC(=O)c1cc(O)c(O)c(O)c1 (some centres not stated)	·	0.18µM	·	·	·	·
CCCOc1ccc(/C=N/NC(=O)CSc2ccccn2)cc1OC	–	79µM	–	–	–	–
COC/C=C/C1=CC2=CC(=O)C(C)(OC(=O)c3ccco3)C(=O)C2=CO1 (configuration not stated)	·	28.2µM	·	·	·	·
COc1ccc(C(=O)Nc2cccc3cccnc23)cc1OC	–	–	–	–	–	–
CC1CCN(C(=O)c2ccccc2NC(=O)c2nsc3ccccc23)CC1	–	–	–	–	·	–
Cc1ccc(S(=O)(=O)N2[C@@H](c3ccc(C(C)(C)C)cc3)C(C(=O)O)=CC[C@H]2c2cccs2)cc1	–	·	–	–	–	–
CCCCNS(=O)(=O)c1ccc2nc(-c3cccnc3)cc(C(=O)NCCCOCC)c2c1	–	44.7µM	–	–	·	–
CCN(c1ccccc1C)S(=O)(=O)c1nnc(NC(=O)c2ccco2)s1	?	?	?	–	–[11.6 µM]	50µM
O=c1c(Cl)c(N/N=C/c2ccc(Cl)cc2)cnn1-c1ccccc1	28µM	18µM	?	?	?	?
C[C@H]1c2cccc(O)c2C(O)=C2C(=O)C3(O)C(O)=C(C(N)=O)C(=O)[C@@H](N(C)C)[C@@H]3[C@@H](O)[C@@H]21 (some centres not stated)	–	·	–	?	–	–
O=C(Nc1ccccc1SC(=O)c1ccccc1)c1ccccc1	·	·	·	·	–	–
SMILES	Pol iota inh	Pol beta inh	POLK inh	FEN1 inh	WRN inhibitor	Pol eta inh
CCC(C)COC(c1ccccc1)(c1ccccc1)C(Oc1nc(C)cc(C)n1)C(=O)O (configuration not stated)	79.4µM	–	–	–	–	–
O=C(Nc1nc(-c2ccncc2)cs1)c1ccco1	?	39.8µM	–	–	–	?
COc1ccc(S(=O)(=O)Nc2cccc(S(=O)(=O)N3CCCCCC3)c2)cc1	–	–	–	–	–	–
COc1ccc(CNC(=O)Nc2ccc(C)cc2)cc1	–	–	–	–	–	–
Cn1nnnc1SCC(=O)Nc1nc2c(s1)CCCC2	–	–	–	–	–	–
C=C1[C@@H]2CC[C@H](C2)C1(C)C	·	·	–	·	·	·
Cc1oc2c(cc(NS(=O)(=O)c3ccc(Cl)cc3)c3ccccc32)c1C(=O)O	–	–	–	–	–	50µM
O=C(O)/C=C/c1ccc(S(=O)(=O)NCc2ccco2)cc1	–	–	–	–	–[11.6 µM]	35µM
CCc1c(C)nc2cc(-c3cccc(Br)c3)[nH]n2c1=O	–	25.1µM	–	–	–	–
N#C/C(=C(/O)c1ccc(-c2cccc([N+](=O)[O-])c2)o1)c1nc2ccccc2s1	50µM	–	?	–	–	18µM
CCNC(=O)[C@H]1O[C@@H](n2cnc3c(N)nc(NCCc4ccc(CCC(=O)O)cc4)nc32)[C@H](O)[C@H]1O	–	–	·	·	·	–
Oc1cccc(C=NCc2ccccc2)c1O	7.9µM	3.5µM	14µM	?	40µM	?
O=C1c2ccccc2-c2onc3ccc(NCCCn4ccnc4)c1c23	?	25.1µM	20µM	15.8µM	31.6µM	79.4µM
COc1ccc(Cn2c(=O)n(Cc3ccco3)c(=O)c3oc4ccccc4c32)cc1	–	?	–	–	·	–
C#CCOCCOCCOCCNc1nc(N2CCN(C(=O)[C@H](Cc3ccc(O)cc3)n3cc([C@@H](N)C(C)CC)nn3)CC2)nc(N2CCN(C(=O)[C@H](Cc3cc4ccccc4[nH]3)n3cc([C@@H](N)C(C)CC)nn3)CC2)n1 (some centres not stated)	28.2µM	25.1µM	–	–	–	–
O=C(O)CCC/C=C\C[C@@H]1[C@@H](/C=C/[C@H](O)C2Cc3ccccc3C2)[C@@H](F)C[C@@H]1O	·	·	–	·	·	·
CCOC(=O)CNS(=O)(=O)c1cc(-c2nn(C)c(=O)c3ccccc23)ccc1C	25µM	35µM	?	–	–	?
CC1CCN(C(=O)COC(=O)/C=C/c2ccc(Br)o2)CC1	18µM	·	?	–	–[11.6 µM]	–
O=C(Nc1nc2ccccc2c2nc3ccccc3n12)c1ccc(F)cc1	·	–	·	·	·	·
COc1ccc(/C=C2/SC(=S)N(NS(=O)(=O)c3ccccc3)C2=O)cc1	–	–	–	–	?	89µM
COc1ccc(CN(C(=O)/C=C/c2ccco2)C2CCS(=O)(=O)C2)cc1OC (configuration not stated)	79µM	–	?	–	–	–
C#C[C@]1(O)CC[C@H]2[C@@H]3CCC4=CCCC[C@@H]4[C@H]3C(=C)C[C@@]21CC	·	·	–[19.4 µM]	·	·	·
CN(C)c1ccc(N=Nc2ccc(S(N)(=O)=O)cc2)cc1	20µM	?	–	–	–	?
COc1ccc(-c2nc3cnc(Oc4cccc(Cl)c4)nc3n(CCC#N)c2=O)cc1	·	·	–	·	·	·
O=C(N/N=C\C=C\c1ccco1)c1cncc(Br)c1	20µM	?	89.1µM	–	?	?
CCN1/C(=C/c2cc[n+](CCCS(=O)(=O)[O-])c3ccccc23)Sc2ccccc21	?	?	–	?	–	–
CCCCC(=O)N1C/C=C\C(c2ccc(OC)cc2)N(Cc2ccc(F)cc2)C(=O)C1Cc1ccccc1 (configuration not stated)	–	·	–	–	·	·
CC(C)CCn1c(SCC(=O)N2CC(=O)Nc3ccccc32)nc2scc(-c3cccs3)c2c1=O	?	22.4µM	?	–	–	?
COc1ccc(C2C=C3CNS(=O)(=O)C3CC2OC(=O)c2cccs2)cc1 (configuration not stated)	–	·	–	–	·	·
